Laboratory results published in ChEMBL document CHEMBL4513154, “CO-ADD screening of Jain University (India) compounds”.
Results with a measured potency or affinity are listed apart.

How the values were obtained:
Staphylococcus aureus = conditions: Concentration 32 ug.mL-1; ASSAY_TEST Inhibition of Bacterial Growth; detection method Absorption (OD600); MEDIA CAMHB; plate type 384well; NBS; CORNING #3640; time 18 hr
Escherichia coli = conditions: Concentration 32 ug.mL-1; ASSAY_TEST Inhibition of Bacterial Growth; detection method Absorption (OD600); MEDIA CAMHB; plate type 384well; NBS; CORNING #3640; time 18 hr

| SMILES | Inhibition (Staphylococcus aureus) [%] | Inhibition (Escherichia coli) [%] |
| --- | --- | --- |
| N#Cc1ccccc1-c1ccc(Cn2c(-c3cscn3)nc3c(Cl)cccc32)cc1 | 2.86 | 1.52 |
| Nc1nc(Nc2ccc(Cl)cc2)sc1-c1nc2ccccc2c(=O)n1-c1ccccc1 | 3.07 | -2.8 |
| N#Cc1ccc(Cn2c(-c3cscn3)nc3c(Cl)cccc32)cc1 | -3.58 | -8.14 |
| Cn1c(-c2cscn2)nc2cc(Cl)ccc21 | -4.5 | -10.62 |
| CCc1ccc(Nc2nc(N)c(-c3nc4ccccc4c(=O)n3-c3ccc(Cl)cc3)s2)cc1 | 11.42 | 0.09 |
| CC(C)c1ccc(Cn2c(-c3cscn3)nc3c(Cl)cccc32)cc1 | 1.32 | -0.45 |
| Clc1ccc2nc(-c3cscn3)n(Cc3ccccc3)c2c1 | -8.96 | -8.13 |
| CCc1ccc(Nc2nc(N)c(-c3nc4ccccc4c(=O)n3-c3ccccc3)s2)cc1 | 14.54 | -0.69 |
| Fc1cc(Cn2c(-c3cscn3)nc3c(Cl)cccc32)cc(C(F)(F)F)c1 | 6.77 | 3.26 |
| N#Cc1ccccc1-c1ccc(Cn2c(-c3cscn3)nc3cc(Cl)ccc32)cc1 | -3.28 | -8.05 |
| CCc1ccc(Nc2nc(N)c(-c3nc4ccccc4c(=O)n3-c3ccc(CC)cc3)s2)cc1 | 1.66 | -1.71 |
| N=C(Nc1ccccc1Cl)c1cscn1 | 4.17 | 18.4 |
| CCc1ccc(-n2c(-c3sc(Nc4ccccc4)nc3N)nc3ccccc3c2=O)cc1 | 9.22 | -7.31 |
| Clc1cccc2[nH]c(-c3cscn3)nc12 | -11.71 | -6.5 |
| Cn1c(-c2cscn2)nc2c(Cl)cccc21 | -0.57 | -9.25 |
| N=C(Nc1ccccc1)c1cscn1 | -2.93 | 3.08 |
| N#Cc1ccccc1-c1ccc(Cn2c(-c3cscn3)nc3ccccc32)cc1 | 0.09 | -0.92 |
| O=[N+]([O-])c1ccc(Cn2c(-c3cscn3)nc3ccccc32)cc1 | 0.92 | -6.04 |
| Nc1nc(Nc2ccccc2)sc1-c1nc2ccccc2c(=O)n1-c1ccccc1 | 10.63 | 1.98 |
| Clc1cccc2c1nc(-c1cscn1)n2Cc1ccccc1 | -5.58 | -9.3 |
| Nc1nc(Nc2ccccc2)sc1-c1nc2ccccc2c(=O)n1-c1ccc(Cl)cc1 | 3.1 | -14.74 |
| Clc1ccc2c(c1)nc(-c1cscn1)n2Cc1ccccc1 | -3.7 | -7.11 |
| N#Cc1ccccc1-c1ccc(Cn2c(-c3cscn3)nc3ccc(Cl)cc32)cc1 | -8.21 | -6.57 |
